Inhibition data for 107 molecules are collected here from PubChem BioAssay AID1347418 (Sanford-Burnham Center for Chemical Genomics, 2020).

In all, about 1,300 compounds went through this assay and about 750 (58%) were called active. Some of the results follow. Residues, ends and D or L forms follow the SMILES beside them. *: point of attachment. Cbz = O=C(OCc1ccccc1)*

The target in the assay is Sulfhydryl oxidase 1 (Homo sapiens) (UniProt O00391). Kind of assay: inhibition of human sulfhydryl oxidase QSOX1 – biochemical, ROS-Glo H2O2 luminescence, HTS, primary screen (AID 1347418). Particulars: recombinant QSOX1, ROS-Glo H2O2 luminescence; at 12.5 µM; stronger effect = higher value; active = any value above zero.
Sequence of Sulfhydryl oxidase 1 (Homo sapiens) (O00391 whole entry, looked up): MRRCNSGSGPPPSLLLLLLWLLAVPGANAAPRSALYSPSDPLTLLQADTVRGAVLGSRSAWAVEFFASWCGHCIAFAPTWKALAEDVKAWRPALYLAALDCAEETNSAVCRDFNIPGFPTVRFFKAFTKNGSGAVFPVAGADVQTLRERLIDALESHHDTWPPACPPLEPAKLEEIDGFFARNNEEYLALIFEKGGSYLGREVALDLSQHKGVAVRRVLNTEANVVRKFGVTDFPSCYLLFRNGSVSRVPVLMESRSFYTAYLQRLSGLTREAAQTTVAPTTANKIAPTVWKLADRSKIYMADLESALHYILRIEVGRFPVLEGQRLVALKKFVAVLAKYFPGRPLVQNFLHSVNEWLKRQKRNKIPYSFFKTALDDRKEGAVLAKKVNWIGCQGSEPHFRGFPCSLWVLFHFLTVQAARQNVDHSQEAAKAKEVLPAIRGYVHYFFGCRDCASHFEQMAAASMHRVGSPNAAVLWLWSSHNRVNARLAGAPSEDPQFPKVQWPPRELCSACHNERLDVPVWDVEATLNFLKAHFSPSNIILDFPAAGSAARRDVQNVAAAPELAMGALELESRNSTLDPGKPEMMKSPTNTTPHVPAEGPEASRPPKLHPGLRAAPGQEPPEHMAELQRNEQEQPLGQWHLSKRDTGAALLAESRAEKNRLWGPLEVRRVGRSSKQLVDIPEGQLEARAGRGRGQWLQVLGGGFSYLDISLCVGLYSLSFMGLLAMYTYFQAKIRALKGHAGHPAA
By inhibition is commonly meant the change of the read-out against control, counted positive when it falls. On to `CC(C)NCC(O)COc1cccc2[nH]ccc12` (configuration not stated), for which the inhibition is 1.4% (active). In the case of `CN(C)C(=O)/N=N/C(=O)N(C)C`, the inhibition was 8.2% (active).

For `NS(=O)(=O)c1cc2c(cc1Cl)NC=NS2(=O)=O`, the inhibition is 2.5% (active). The figure for `CC(C)C[C@H](NC(=O)[C@@H](O)[C@H](N)Cc1ccccc1)C(=O)O` is 0.1% (active); for `CN(C)c1nc(N(C)C)nc(N(C)C)n1` it is -0.9% (inactive).

Consider `Nc1ccc(S(=O)(=O)Nc2ccnn2-c2ccccc2)cc1`, for which the inhibition is -1.7% (inactive). The value for `CN(C)C(=O)C(CCN1CCC(O)(c2ccc(Cl)cc2)CC1)(c1ccccc1)c1ccccc1` was -0.9% (inactive).

`NCC(O)(CS(=O)(=O)O)c1ccc(Cl)cc1` (configuration not stated): the inhibition is 7.3% (active). The figure for `NCCCC(=O)O` is -4% (inactive). As for `CN(C)c1nc(N)c(C(=O)N=C(N)N)nc1Cl`, the inhibition is 0.7% (active). The figure for `CC#CCOC(=O)c1c(C)nc2sc3c(c2c1N)CCC(O)C3` (configuration not stated) is 1.6% (active); for `CN1CC(=O)N/C1=N\C(=O)Nc1cccc(Cl)c1` it is -0.1% (inactive); for `CC(=O)c1ccc(S(=O)(=O)NC(=O)NC2CCCCC2)cc1` it is -5.7% (inactive). The figure for `O=C(Nc1nc2ccccc2n1CCN1CCOCC1)c1cccc([N+](=O)[O-])c1` is 0.4% (active); for `O=C(O)c1ccccc1Nc1cccc(OCc2ccc3ccccc3n2)c1` it is 7.4% (active).

As to `COCCOC(=O)C1=C(C)NC(C)=C(C(=O)OC/C=C/c2ccccc2)C1c1cccc([N+](=O)[O-])c1` (configuration not stated), the inhibition is 5.1% (active). As for `OC[C@H]1NC[C@@H](O)[C@@H]1O`, the inhibition was 3.1% (active). On to `COc1cc(C(O)CO)ccc1OS(=O)(=O)O` (configuration not stated), for which the inhibition was 0.6% (active).

As to `CN(C)c1ccc(/C=C2\C(=O)Nc3ccccc32)cc1`, the inhibition is 42.8% (active). The value for `CCN(CC)CC#CCOC(=O)C(O)(c1ccccc1)C1CCCCC1` (configuration not stated) was -2.5% (inactive); that for `COc1cc(Cc2cnc(N)nc2N)cc(OC)c1OC` was 0.5% (active). In the case of `CC(C)(C)c1ccc(C(=O)CCCN2CCC(OC(c3ccccc3)c3ccccc3)CC2)cc1`, the inhibition was -3.2% (inactive).

`Oc1ccc(/C=C/c2ccc(/C=C/c3ccc(O)cc3)c(Br)c2)cc1`: the inhibition is 1% (active). The figure for `CC1(C)CCC=[N+]1[O-]` is -1.5% (inactive); for `O=C(O)Cc1c[nH]c2ccc(O)cc12` it is 15.6% (active); for `C=CC[C@H](N)C(=O)O` it is 4.9% (active).

`CCN1CCC[C@H]1CNC(=O)c1c(O)c(Cl)cc(Cl)c1OC`: the inhibition was 2.3% (active). The figure for `CC(=O)O[C@]1(C(C)=O)CC[C@H]2[C@@H]3C=C(Cl)C4=CC(=O)[C@@H]5C[C@@H]5[C@]4(C)[C@H]3CC[C@@]21C` is 6.1% (active); for `Oc1ccc(C2CNCCc3c2cc(O)c(O)c3Cl)cc1` (configuration not stated) it is 30% (active); for `CC(C)C[C@H](NC(=O)[C@H](O)[C@H](N)Cc1ccccc1)C(=O)O` it is 9.6% (active). On to `O=C(O)CN(CCOCCOCCN(CC(=O)O)CC(=O)O)CC(=O)O`, for which the inhibition is -5.4% (inactive).

For the molecule `O=C(O)CP(=O)(O)O`, the inhibition is -4% (inactive). The figure for `CCOC(=O)C1=C(C)NC(C)=C(C(=O)OCC)C1c1c(F)c(F)c(F)c(F)c1F` is -3.2% (inactive).

Take `O=C1c2ccccc2C(=O)c2c(NCCc3ccc(O)cc3)ccc(NCCc3ccc(O)cc3)c21`: the inhibition is 11% (active). The figure for `NC(=O)C1=C[N+](=C2OC(COP(=O)(O)OP(=O)([O-])OC[C@H]3O[C@@H](n4cnc5c(N)ncnc54)C(OP(=O)(O)O)[C@H]3O)C(O)C2O)C=CC1` (some centres not stated) is -0.9% (inactive); for `CCCCOc1cc(CC2CNC(=O)N2)ccc1OC` (configuration not stated) it is -0.2% (inactive). The value for `CCCCCN(CCCCC)C(=O)C(CCC(=O)O)NC(=O)c1ccc(Cl)c(Cl)c1` (configuration not stated) was 3% (active); that for `O=C1CCc2cc(OCCCCc3nnnn3C3CCCCC3)ccc2N1` was 1.5% (active). On to `CC(=O)N1CCN(c2ccc(OC[C@H]3CO[C@](Cn4ccnc4)(c4ccc(Cl)cc4Cl)O3)cc2)CC1`, for which the inhibition is 9.3% (active). The value for `N=c1nc(N2CCCCC2)cc(N)n1O` was 1% (active). The value for `Cc1ccc(=O)n(-c2ccccc2)c1` was 0.9% (active); that for `O=c1onc2n1-c1cc(Br)ccc1OC2` was -0.8% (inactive); that for `C=CC(N)CCC(=O)O` (configuration not stated) was 0.6% (active). In the case of `O=P(O)(O)C(Cl)(Cl)P(=O)(O)O`, the inhibition was 5.2% (active). The value for `CN1Cc2c(N)cccc2C(c2ccccc2)C1` (configuration not stated) was 5.3% (active); that for `Cn1cc(C(=O)OCC2CCN(CCNS(C)(=O)=O)CC2)c2ccccc21` was -2.2% (inactive); that for `CC1(C)CCC2=C(O1)c1ccccc1C(=O)C2=O` was 40.5% (active). The figure for `CC(O)C(O)[C@H]1CNc2nc(N)[nH]c(=O)c2N1` (some centres not stated) is 1.5% (active); for `Nc1ncnc2c1c(-c1ccc(Oc3ccccc3)cc1)cn2C1CCCC1` it is -2.9% (inactive). The value for `COC(=O)C(N)Cc1ccc(Cl)cc1` (configuration not stated) was 9.7% (active); that for `CCN(CC)CCNC(=O)c1cc(S(C)(=O)=O)ccc1OC` was -3.2% (inactive); that for `CC1(C)C(=O)N(CCN2CCC(C(=O)c3ccc(F)cc3)CC2)c2ccccc21` was -1.4% (inactive).

Turning to `O=C(O)COCCN1CCN(C(c2ccccc2)c2ccc(Cl)cc2)CC1` (configuration not stated), the inhibition was 0.5% (active). The figure for `N[C@@H](Cc1c[nH]c2ccc(O)cc12)C(=O)O` is 8.4% (active). The figure for `Nc1nc2c(ncn2COC(CO)CO)c(=O)[nH]1` is 0.2% (active); for `CN(C)S(=O)(=O)c1ccc2c(c1)/C(=C/c1cc3c([nH]1)CCCC3)C(=O)N2` it is -4.7% (inactive). The figure for `CN(C)CCCC1(c2ccc(F)cc2)OCc2cc(C#N)ccc21` (configuration not stated) is -4.9% (inactive). With `CCCC(C(=O)OCCN(CC)CC)(c1ccccc1)c1ccccc1`, the inhibition is -0.5% (inactive). The figure for `CN1CCC[C@H]1c1cccnc1` is -0.6% (inactive); for `CN(C)CCC(c1ccc(Br)cc1)c1ccccn1` (configuration not stated) it is 0.5% (active); for `Nc1cc(=O)[nH]c(N)n1` it is 2% (active). Take `CNCCc1cnc(CCC(c2ccccc2)c2ccccc2)[nH]1`: the inhibition is -2.3% (inactive). On to `CCCCCCCCCCCCCCC[C@H](O)[C@H](N)CO`, for which the inhibition is 7.8% (active). The value for `NC12CC3CC(CC(C3)C1)C2` was -0.1% (inactive). The value for `Nc1ncnc2c1ncn2[C@@H]1O[C@H](CO)[C@H](O)C1O` (some centres not stated) was -0.5% (inactive); that for `COc1cc(CC(=O)O)ccc1O` was 11% (active); that for `COCc1nc2c([nH]1)c(=O)n(C)c(=O)n2CC(C)C` was -1.5% (inactive). On to `CC(C)(C)NCC(O)COc1cccc2[nH]c(=O)[nH]c12` (configuration not stated), for which the inhibition was 0.2% (active). As for `NCCC1CCCC(CCN)N1` (configuration not stated), the inhibition is -5.7% (inactive).

`COc1cc(C(O)C(=O)O)ccc1O` (configuration not stated): the inhibition was 1.1% (active). The figure for `O=c1cc(N2CCOCC2)oc2c(-c3ccccc3)cccc12` is -2.2% (inactive). The value for `COc1cc2nc(N3CCCN(C)CC3)nc(NC3CCN(Cc4ccccc4)CC3)c2cc1OC` was 1.5% (active).

On to `NCCS`, for which the inhibition was 3.5% (active).

Take `COc1cc2c(c(OC)c1OC)-c1ccc(OC)c(=O)cc1[C@@H](NC(C)=O)CC2`: the inhibition is 1.3% (active).

In the case of `COc1ccc(NC(=O)c2ccc(-c3ccc(-c4noc(C)n4)cc3C)cc2)cc1N1CCN(C)CC1`, the inhibition is -1.1% (inactive).

As to `CCN(CC)CCCN(c1ccccc1)C1Cc2ccccc2C1`, the inhibition is 40.2% (active). The figure for `Cc1cccc(C(=O)NCN2CCN(c3ccccc3C#N)CC2)c1` is -1.8% (inactive). The value for `CC(C)CC(NP(=O)(O)O[C@@H]1O[C@@H](C)[C@H](O)[C@@H](O)[C@H]1O)C(=O)NC(Cc1c[nH]c2ccccc12)C(=O)O` (some centres not stated) was 4.6% (active). On to `CCOC(=O)C1=C(C)NC(C)=C(C(=O)OC)C1c1cccc(Cl)c1Cl` (configuration not stated), for which the inhibition is 3% (active). The figure for `FC(F)(F)c1ccccc1-n1ccnc1` is 4% (active). The figure for `C#C[C@]1(O)CC[C@H]2[C@@H]3CCC4=Cc5oncc5CC4(C)[C@H]3CCC21C` (some centres not stated) is 3.6% (active). On to `OCCN(CCO)c1nc(N2CCCCC2)c2nc(N(CCO)CCO)nc(N3CCCCC3)c2n1`, for which the inhibition is 46.4% (active). The figure for `Oc1ccc(-c2nc(-c3ccc(F)cc3)c(-c3ccncc3)[nH]2)cc1` is 31.8% (active). The figure for `CCCCC1C(=O)N(c2ccccc2)N(c2ccccc2)C1=O` is -5.9% (inactive). The value for `COc1ccc(NC(=O)/C=C/c2ccc(Cl)cc2)cc1` was 12.1% (active); that for `COc1cc2nc(N3CCN(C(=O)C4COc5ccccc5O4)CC3)nc(N)c2cc1OC` (configuration not stated) was 4.9% (active); that for `Cc1cc(Cn2cnc3c2C[C@@H](C(=O)O)N(C(=O)C(c2ccccc2)c2ccccc2)C3)ccc1N` was 0% (inactive).

Consider `N#C/C(=C\c1ccc(O)c(O)c1)C(=O)c1ccc(O)c(O)c1`, for which the inhibition was 17.4% (active). The value for `O=C(O)/C(=C/c1c(C(=O)O)[nH]c2cc(Cl)cc(Cl)c12)c1ccccc1` was 3.9% (active); that for `CCN1CCc2nc(N)oc2CC1` was 2.8% (active). For the molecule `Cc1nc2c(OCc3ccccc3)cccn2c1CC#N`, the inhibition is -7.9% (inactive). The value for `O=c1c(O)c(-c2cc(O)c(O)c(O)c2)oc2cc(O)cc(O)c12` was 25.8% (active). The figure for `CC(C)(CO)Cc1cc(C(C)(C)C)c(O)c(C(C)(C)C)c1` is 4.9% (active); for `N[C@H](CCCP(=O)(O)O)C(=O)O` it is -1.3% (inactive).

Take `c1cnc(N2CCN(Cc3ccc4c(c3)OCO4)CC2)nc1`: the inhibition is -0.2% (inactive). The figure for `CCCCCCC(=O)OC1CC(C)(C)NC(C)(C)C1` is 1.1% (active). The value for `CC(=O)Oc1cc(C(C)C)c(OCCN(C)C)cc1C` was 0.4% (active); that for `Nc1ccn([C@H]2CC[C@@H](CO)O2)c(=O)n1` was -3.2% (inactive); that for `CCOC(=O)[C@H](CCc1ccccc1)N[C@@H](C)C(=O)N1[C@H](C(=O)O)C[C@H]2CCCC[C@@H]21` was 2.6% (active). The figure for `CC(C)[C@H](NC(=O)OCc1ccccc1)C(=O)N[C@H](C=O)Cc1ccccc1` (Cbz-Val-Phe-aldehyde) is -1.6% (inactive); for `Clc1cccc(Cl)c1NC1=NCCN1` it is -1.9% (inactive); for `CO[C@@]1(NC(=O)CSCC#N)C(=O)N2C(C(=O)O)=C(CSc3nnnn3C)CS[C@@H]21` it is 0.7% (active). Regarding `O=C(CCCN1CCC(O)(c2ccc(Cl)cc2)CC1)c1ccc(F)cc1`, the inhibition was -4% (inactive).

`CCN(CC)CCOC(=O)c1ccc(N)cc1`: the inhibition is -3.4% (inactive).

In the case of `Cc1cn[nH]c1`, the inhibition is 1.9% (active). For `Fc1ccc(C(c2ccc(F)cc2)N2CCN(C/C=C/c3ccccc3)CC2)cc1`, the inhibition was 0.4% (active).

For `NC(N)=NC(=O)Cc1c(Cl)cccc1Cl`, the inhibition was -6.8% (inactive).
